Assay results: PubChem BioAssay (NCI)
This is part of a sample that, as a whole, favours compounds with a hit. Of some 83,000 tested, about 20% had one in any assay.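 Assay: single dose, 48 h. Readout: percent growth (0 = no net growth; negative = cell death). Active: <10.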 The source made the active and inactive calls.

Columns and labels:
Experiment in all cases: NCI-60 one-dose screen, 48 h (100 = growth as untreated, 0 = no growth, -100 = all killed)
HCT-15 colon = settings: 10 µM unless noted
SNB-75 CNS = settings: 10 µM
U251 CNS = settings: 10 µM unless noted
PC-3 prostate = settings: 10 µM unless noted
SK-MEL-5 melanoma = settings: 10 µM unless noted
UACC-62 melanoma = settings: 10 µM unless noted
LOX IMVI melanoma = settings: 10 µM unless noted
SK-MEL-28 melanoma = settings: 10 µM unless noted
SNB-19 CNS = settings: 10 µM unless noted
HT29 colon = settings: 10 µM unless noted

Measured: growth

COC(OC)c1ccccc1
inactive: HCT-15 colon 105% | SNB-75 CNS 91% | U251 CNS 99.3% | PC-3 prostate 93.1% | SK-MEL-5 melanoma 107% | UACC-62 melanoma 107% | LOX IMVI melanoma 88.2% | SK-MEL-28 melanoma 104%

S=C1CC(=S)NC(=S)N1
inactive: HCT-15 colon 116% | SNB-75 CNS 92.5% | SNB-19 CNS 96.1% | PC-3 prostate 107% | SK-MEL-5 melanoma 105% | UACC-62 melanoma 100% | LOX IMVI melanoma 94.6% | SK-MEL-28 melanoma 108%

COc1ccc(Nc2nc(N)nc3c2CCN(Cc2ccc(OC)cc2OC)C3=O)cc1
inactive: HCT-15 colon 91% | SNB-75 CNS 85.7% | SNB-19 CNS 72.2% | PC-3 prostate 90% | SK-MEL-5 melanoma 80.7% | UACC-62 melanoma 68% | LOX IMVI melanoma 71.9% | SK-MEL-28 melanoma 90%

CC1(c2ccc(Cl)cc2)OC(=O)CC(=O)O1
inactive: HCT-15 colon 102% | SNB-75 CNS 99% | SNB-19 CNS 97% | U251 CNS 102% | PC-3 prostate 101% | SK-MEL-5 melanoma 110% | UACC-62 melanoma 102% | LOX IMVI melanoma 106% | SK-MEL-28 melanoma 112%

COc1cc(C2C3=C(COC3=O)Nc3cc4c(cc32)OCO4)cc2c1OCO2 (stereo not drawn)
inactive: SNB-75 CNS 42.2% | SNB-19 CNS 31% | U251 CNS 18.5% | PC-3 prostate 24% | UACC-62 melanoma 41.3% | LOX IMVI melanoma 16% | SK-MEL-28 melanoma 65.3%
active: HCT-15 colon 9.19% | SK-MEL-5 melanoma -60.6%

COc1ccc2c(c1)C(c1cc(OC)c3c(c1)OCO3)C1=C(COC1=O)N2 (stereo not drawn)
inactive: HCT-15 colon 26.2% | SNB-75 CNS 43.6% | SNB-19 CNS 35.2% | U251 CNS 20.3% | PC-3 prostate 21.9% | UACC-62 melanoma 46.7% | LOX IMVI melanoma 20.1% | SK-MEL-28 melanoma 60%

C=C[C@@H]1C[C@@H]2Cc3c(C)cc(C)cc3N1O2
inactive: HCT-15 colon 101% | SNB-75 CNS 95.4% | SNB-19 CNS 113% | U251 CNS 90.2% | PC-3 prostate 93% | SK-MEL-5 melanoma 103% | UACC-62 melanoma 96% | LOX IMVI melanoma 88.4% | SK-MEL-28 melanoma 101%

COc1ccc2c(c1)[nH]c(=O)c1c3cccc(F)c3cn21
inactive: SNB-75 CNS 76.2% | SK-MEL-5 melanoma 27.6% | UACC-62 melanoma 40.3% | LOX IMVI melanoma 38.8% | SK-MEL-28 melanoma 61.4%
active: HCT-15 colon 9.78% | U251 CNS 0.931% | PC-3 prostate 2.38%

O=C(c1ccccc1)C1OC1c1ccc([N+](=O)[O-])cc1 (stereo not drawn)
inactive: HCT-15 colon 70.8% | SNB-75 CNS 70% | U251 CNS 64.8% | PC-3 prostate 63.2% | SK-MEL-5 melanoma 52.7% | UACC-62 melanoma 71.4% | LOX IMVI melanoma 29% | SK-MEL-28 melanoma 97.4%

Cn1c(=O)c2[nH]c(C3CC=CCC3)nc2n(C)c1=O (stereo not drawn)
inactive: HCT-15 colon 106% | SNB-75 CNS 93.9% | SNB-19 CNS 100% | U251 CNS 105% | PC-3 prostate 87.6% | SK-MEL-5 melanoma 111% | UACC-62 melanoma 96% | LOX IMVI melanoma 105% | SK-MEL-28 melanoma 117%

C=C[C@@H]1C[C@H](O)Cc2cc(F)ccc2N1
inactive: HCT-15 colon 96.4% | SNB-75 CNS 87.9% | SNB-19 CNS 104% | PC-3 prostate 97.2% | SK-MEL-5 melanoma 93.3% | UACC-62 melanoma 99.1% | LOX IMVI melanoma 94.2% | SK-MEL-28 melanoma 98.7%

Fc1ccc(Nc2ncnc3ccc(-c4cnc5[nH]ccc5c4)cc23)cc1Cl
inactive: HCT-15 colon 31.1% | PC-3 prostate 27.5% | SK-MEL-5 melanoma 21% | UACC-62 melanoma 44.8% | SK-MEL-28 melanoma 57.4%
active: SNB-75 CNS -65.2% | U251 CNS -68.2% | LOX IMVI melanoma -44.4%

COc1cc(/C=C/C(=O)c2cccc(-n3cc(-c4cc(OC)c(OC)c(OC)c4)[nH]c3=O)c2)cc(OC)c1OC
inactive: SNB-75 CNS 44.6% | SNB-19 CNS 56.6% | SK-MEL-5 melanoma 27%
active: HCT-15 colon -4.5% | U251 CNS -41% | PC-3 prostate 9.89% | UACC-62 melanoma 7.42% | LOX IMVI melanoma -55% | SK-MEL-28 melanoma 4.45%

Cc1ccc2nc(Cl)cc(=O)n2c1
inactive: HCT-15 colon 102% | SNB-75 CNS 115% | SNB-19 CNS 105% | U251 CNS 119% | PC-3 prostate 96.9% | SK-MEL-5 melanoma 120% | UACC-62 melanoma 102% | LOX IMVI melanoma 112% | SK-MEL-28 melanoma 120%

Nc1nc(-c2ccccc2)c(CCCOc2ccc(NC(=O)CBr)cc2)c(=O)[nH]1
inactive: HCT-15 colon 101% | SNB-75 CNS 94.3% | SNB-19 CNS 91.1% | U251 CNS 86.4% | PC-3 prostate 107% | SK-MEL-5 melanoma 92.9% | UACC-62 melanoma 90.3% | LOX IMVI melanoma 20.3% | SK-MEL-28 melanoma 104%

Oc1ccccc1/C=N/NC(=S)NC1CC2C=CC1C2 (stereo not drawn)
inactive: HCT-15 colon 35.5% | SNB-75 CNS 105% | SNB-19 CNS 82.3% | PC-3 prostate 75.6% | SK-MEL-5 melanoma 78.3% | UACC-62 melanoma 82.9% | LOX IMVI melanoma 44.9% | SK-MEL-28 melanoma 83.1%

COc1ccc2[nH]c(=O)c3c4ccccc4cn3c2c1
inactive: SNB-75 CNS 56.5% | SNB-19 CNS 27.9% | SK-MEL-5 melanoma 35.1% | UACC-62 melanoma 28.2% | SK-MEL-28 melanoma 54.7%
active: HCT-15 colon 9.19% | U251 CNS 9.8% | PC-3 prostate 7.65% | LOX IMVI melanoma 4.23%

COc1ccc(CNCCCN2C(=O)c3ccc4c5c(ccc(c35)C2=O)C(=O)N(CCCNCCCCNCCCN)C4=O)c(OC)c1OC
active: SNB-75 CNS -26.8% | U251 CNS -6.34% | UACC-62 melanoma 1.36% | LOX IMVI melanoma 6.59%
inactive: HCT-15 colon 19.7% | SNB-19 CNS 28% | PC-3 prostate 15.3% | SK-MEL-28 melanoma 29%

CN1C=CN(Cc2ccc(-c3ccccn3)nc2)[CH-]1.CN1C=CN(Cc2ccc(-c3ccccn3)nc2)[CH-]1.[Au+3]
inactive: HCT-15 colon 68.5% | SNB-75 CNS 72.6% | SNB-19 CNS 62.6% | U251 CNS 38.6% | PC-3 prostate 20.3% | SK-MEL-5 melanoma 37.8% | UACC-62 melanoma 30.7% | LOX IMVI melanoma 32.4% | SK-MEL-28 melanoma 50.7%

CC(=O)Nc1nc(N)nc(NC(C)=O)c1N=O
inactive: HCT-15 colon 104% | SNB-75 CNS 109% | SNB-19 CNS 111% | U251 CNS 116% | PC-3 prostate 99.6% | SK-MEL-5 melanoma 114% | UACC-62 melanoma 109% | LOX IMVI melanoma 94.3% | SK-MEL-28 melanoma 115%

COc1ccc(-c2cn(-c3cccc(C(=O)/C=C/c4cc(OC)c(OC)c(OC)c4)c3)c(=O)[nH]2)cc1OC
inactive: HCT-15 colon 82.1% | SNB-75 CNS 58.2% | SNB-19 CNS 108% | U251 CNS 71.6% | PC-3 prostate 81.5% | SK-MEL-5 melanoma 88.3% | UACC-62 melanoma 73.1% | LOX IMVI melanoma 69.4% | SK-MEL-28 melanoma 98.9%

Cc1ccc(Nc2nnc(-c3ccc(Cl)cc3)o2)c(C)c1
inactive: HCT-15 colon 44.7% | SNB-75 CNS 78.7% | SNB-19 CNS 95.8% | PC-3 prostate 92.1% | SK-MEL-5 melanoma 92.7% | UACC-62 melanoma 70.8% | LOX IMVI melanoma 75.9% | SK-MEL-28 melanoma 76.8%

COc1ccc(/C=C(\C#N)c2cc(OC)c3c(c2)OCO3)cc1
inactive: HCT-15 colon 15.7% | SNB-75 CNS 39.8% | U251 CNS 20.8% | PC-3 prostate 23% | UACC-62 melanoma 39.3% | LOX IMVI melanoma 19.2% | SK-MEL-28 melanoma 67.8%
active: SK-MEL-5 melanoma -58.9%

COc1ccc(NC(=O)CSc2nc(-c3ccc(OC)c(OC)c3)cc(-c3cc(OC)c(OC)c(OC)c3)n2)cc1
inactive: HCT-15 colon 100% | SNB-75 CNS 76% | SNB-19 CNS 91.3% | U251 CNS 105% | PC-3 prostate 88.6% | SK-MEL-5 melanoma 88.7% | UACC-62 melanoma 92.2% | LOX IMVI melanoma 97.1% | SK-MEL-28 melanoma 108%

CC(=O)Nc1ccc(S(=O)(=O)n2ccc(-c3ccc4c(c3)CCC(C)(C)O4)n2)cc1
inactive: HCT-15 colon 59.3% | SNB-75 CNS 81.4% | SNB-19 CNS 73.3% | U251 CNS 66% | PC-3 prostate 44.4% | SK-MEL-5 melanoma 26.3% | UACC-62 melanoma 62.4% | LOX IMVI melanoma 64.1% | SK-MEL-28 melanoma 93.1%

NC(=S)N/N=C1\CCCC(C(F)(F)F)C1 (stereo not drawn)
inactive: HCT-15 colon 90.5% | SNB-75 CNS 87.3% | SNB-19 CNS 100% | U251 CNS 107% | PC-3 prostate 69.6% | SK-MEL-5 melanoma 116% | UACC-62 melanoma 100% | LOX IMVI melanoma 78% | SK-MEL-28 melanoma 111%

Cn1c2ccc(Br)cc2c2c3c(c4c5ccccc5[nH]c4c21)C(=O)N(O)C3=O
active: HT29 colon -76.4% | SNB-75 CNS -86.9% | SNB-19 CNS -35.8% | U251 CNS -71% | PC-3 prostate -43.9% | SK-MEL-5 melanoma -97.8% | UACC-62 melanoma -72.3% | LOX IMVI melanoma -80.9% | SK-MEL-28 melanoma -79.3%

COc1ccc(-c2c(N)n[nH]c2-c2cc(OC)c3c(c2)OCCO3)cc1
inactive: HT29 colon 29.7% | SNB-75 CNS 57.4% | SNB-19 CNS 84.9% | U251 CNS 77.6% | PC-3 prostate 66.9% | SK-MEL-5 melanoma 69.8% | UACC-62 melanoma 71% | LOX IMVI melanoma 69.8% | SK-MEL-28 melanoma 80.7%

NC1=NN(O)C2=CC([N+](=O)[O-])C=CC2=N1 (stereo not drawn)
inactive: HCT-15 colon 101% | SNB-75 CNS 99.5% | U251 CNS 109% | PC-3 prostate 86.5% | SK-MEL-5 melanoma 109% | UACC-62 melanoma 122% | LOX IMVI melanoma 83.7% | SK-MEL-28 melanoma 117%
